Several values for one entry are separate records, joined by “and”; a condition that tells them apart may be missing. Equal entries are not always repeated. Results filed as inconclusive are left out. Activity calls are given as the source filed them. Calls come from the whole dose curve; as a rule, active = well fitted activation curve with a large enough effect; inconclusive = small, poorly fitted or top-dose-only effect; inactive = flat fitted curve, though single readings scatter.
assay: qHTS assay to identify small molecule phospholipidosis (PLD) inducers (AID 1259344); conditions: HepG2 phospholipidosis, LipidTOX Red imaging, 24 h; series mostly up to 38.3 µM; PLD induction: at the top concentration
In short: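 HepG2 cells grown on collagen I take up LipidTOX Red while exposed to compound for 24 h; after fixation they are imaged at 20x and pit metrics are extracted.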
% is set by controls: 0 for no effect and ±100 for the full control effect.

Compound | PLD induction | Potency
Nc1nc(/C(=C/CC(=O)O)C(=O)N[C@@H]2C(=O)N3C(C(=O)O)=CCS[C@H]23)cs1 | -0.404% (inactive) | 
C[S+](CC[C@H](N)C(=O)O)C[C@H]1O[C@@H](n2cnc3c(N)ncnc32)[C@H](O)[C@@H]1O (some centres not stated) |  | inactive
C=CC1=C(C(=O)O)N2C(=O)[C@@H](NC(=O)/C(=N/OCC(=O)O)c3csc(N)n3)[C@H]2SC1 (stereo in doubt) | -0.167% [at 15.5 µM] (inactive) | 
Nc1c(CC(=O)O)cccc1C(=O)c1ccccc1 | -2.85% [at 7.66 µM] (inactive) and -2.33% [at 7.66 µM] (inactive) | 
C=CC(N)CCC(=O)O (configuration not stated) | 1.01% (inactive) | 
O=C1CCC(c2ccccc2)(C2CCN(Cc3ccccc3)CC2)C(=O)N1 (configuration not stated) | 1.48% (inactive) | 
Cc1cc(-c2ccc(N=Nc3ccc4c(S(=O)(=O)O)cc(S(=O)(=O)O)c(N)c4c3O)c(C)c2)ccc1N=Nc1ccc2c(S(=O)(=O)O)cc(S(=O)(=O)O)c(N)c2c1O |  | inactive
